# Assay outcomes as filed in PubChem.
# mut p53 react = mutant p53 pathway re-activators, primary screen, cell-based, SW480, luciferase, single point, HTS | SW480 PUMA-promoter luciferase, p53 mutant reactivation | activation, % at 9.98 µM | 28,000 tested, 1.5% active; in the data active = activation above about 52%
# ID4 SMM = binders of human ID4 protein, primary screen, biochemical, small molecule microarray, single point; DNA-binding protein inhibitor ID-4 (Homo sapiens), P47928; Flag-ID4 binding, fluorescence F/B; calls only; 31,000 tested, 1.2% active; AID 624137, 2012; call rule not given here;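 also: a binder raises fluorescence above local background on the spot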
# Target sequence (P47928 whole entry, looked up): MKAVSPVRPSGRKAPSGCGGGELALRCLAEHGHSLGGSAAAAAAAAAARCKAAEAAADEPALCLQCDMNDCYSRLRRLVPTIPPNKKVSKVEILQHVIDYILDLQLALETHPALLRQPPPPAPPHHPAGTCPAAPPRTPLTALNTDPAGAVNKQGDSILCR
# STK33 kin inh = STK33 kinase inhibitors, primary screen, biochemical, luminescence, ADP-Glo, MBP substrate | Serine/threonine-protein kinase 33 (Homo sapiens), Q9BYT3 | inhibition, % at 12.5 µM | 27,000 tested, 0.44% active; in the data active = inhibition above about 20%
# NOMO-1 viab = NOMO-1 AML cell viability reduction, primary screen, STK33 inhibitor project, CellTiter-Glo luminescence | 37,000 tested, 7.5% active | inhibition, % (test concentration not listed) | NOMO-1 AML viability, 72 h; in the data active = inhibition above about 80%
# Starred values were filed as active, the others as inactive; i = inactive; ? = inconclusive; / = no result given; + = active, no number. Shown is part of a subset that was picked to be rich in hits.
SMILES,mut p53 react,ID4 SMM,STK33 kin inh,NOMO-1 viab
C[C@H](CO)N1C[C@H](C)[C@H](CN(C)CC2CCCCC2)OCc2cn(nn2)CCCC1=O,/,i,-3.1,/
C[C@@H]1CN([C@@H](C)CO)C(=O)c2cc(NC(=O)Nc3ccc(F)cc3)ccc2O[C@H]1CN(C)Cc1ccc2c(c1)OCO2,-28.2,i,/,36.5
O=C(NCc1ccco1)c1ccc(NC(=O)c2ccccc2)cc1,7.3,i,5.2,9.9
C[C@H]1CN([C@@H](C)CO)C(=O)Cc2cc(NS(C)(=O)=O)ccc2O[C@H]1CN(C)Cc1ccc(C(=O)Nc2ccccc2N)cc1,/,/,/,83.8*
COC(=O)c1cccc(C(=O)Nc2cnc3ccccc3c2)n1,/,/,/,123.4*
COc1ccc(CN(C)C[C@@H]2OCCCC[C@H](C)Oc3ccc(NC(=O)Nc4ccc(OC)cc4)cc3C(=O)N([C@@H](C)CO)C[C@@H]2C)cc1,-16.4,/,/,/
CC(C)NC(=O)Nc1ccc2c(c1)CC(=O)N([C@@H](C)CO)C[C@H](C)[C@H](CN(C)C(=O)Nc1ccc(C(F)(F)F)cc1)O2,/,/,-1.3,21.1
Cc1ccc(/C(C#N)=C/c2ccc(N(C)C)cc2)cc1,/,/,/,115.6*
C[C@@H]1CCCCO[C@@H](CN(C)Cc2ccccc2)[C@@H](C)CN([C@H](C)CO)C(=O)c2cc(NC(=O)Cc3ccccc3)ccc2O1,/,/,-0.2,5.3
CC(Oc1ccc(Cl)cc1Cl)/C(N)=N/O (stereo unspecified),12.2,i,/,/
O=C(/C=C/S(=O)(=O)c1ccc(Cl)cc1)c1ccc(F)cc1,/,/,7.3,120.4*
Oc1cc(C2CCCCC2)cc(C2CCCCC2)c1,/,/,/,137.2*
CC(C)(C)c1ccc2cc(C#N)c(C#N)cc2c1,/,/,/,140.3*
Cc1ccc(-n2c(SCC(=O)Nc3ccc(C)c(Cl)c3)nnc2-c2ccccc2O)c(C)c1,3.8,i,-4.4,?
Nc1ncnc2c1c(I)cn2C1OC(CO)C(O)C1O (stereo unspecified),-84.3,i,53.3*,114.5*
C[C@@H]1CN([C@@H](C)CO)C(=O)c2cccc(NS(=O)(=O)c3cccs3)c2O[C@H]1CN(C)C(=O)NC1CCCCC1,8.5,i,/,0.8
C[C@@H]1CN([C@@H](C)CO)C(=O)c2cccc(NC(=O)Nc3ccc(C(F)(F)F)cc3)c2O[C@H]1CN(C)C(=O)Nc1cccc2ccccc12,/,/,/,106.0*
C[C@H](CO)N1C[C@H](C)[C@@H](CN(C)C(=O)Nc2ccccc2F)OCc2cnnn2CCCC1=O,11.2,+,-1.3,/
COc1cccc(CNC(=O)C[C@@H]2C=C[C@@H](NC(C)=O)[C@H](CO)O2)c1,/,i,/,/
COc1ccccc1N(CC(=O)O)S(=O)(=O)c1ccccc1,-4.3,i,-0.5,-3.5
O=c1c(-c2c(O)cc(O)c3c(=O)cc(-c4ccc(O)cc4)oc23)c(-c2ccc(O)cc2)oc2cc(O)cc(O)c12,/,/,3.3,13.4
C[C@@H]1CN([C@H](C)CO)C(=O)CCCn2cc(nn2)CO[C@@H]1CN(C)Cc1ccncc1,13.7,i,-0.3,/
COc1cc(NC(=O)Cn2cnc3c2c(=O)n(C)c(=O)n3C)cc(OC)c1OC,-11.2,i,-0.8,-15.8
C[C@@H]1CN([C@H](C)CO)C(=O)c2cc(NC(=O)Nc3ccc(C(F)(F)F)cc3)ccc2O[C@H]1CN(C)Cc1ccc(C(F)(F)F)cc1,/,/,0.2,114.4*
CCOc1ccc(NC(=O)CSc2nc(C)nc3sc4c(c23)CCCC4)cc1,-7.6,i,4.4,28.4
SMILES,mut p53 react,ID4 SMM,STK33 kin inh,NOMO-1 viab
C[C@@H]1CCCCO[C@@H](CN(C)Cc2ccc(C(F)(F)F)cc2)[C@@H](C)CN([C@H](C)CO)C(=O)c2cc(NC(=O)c3ccccc3)ccc2O1,/,/,5.6,93.0*
C[C@H](CO)N1C[C@H](C)[C@@H](CN(C)CC2CCCCC2)Oc2c(NC(=O)C3CCCCC3)cccc2C1=O,/,/,/,95.8*
OCCCNc1ncnc2oc(-c3ccccc3)c(-c3ccccc3)c12,-39.2,i,31.8*,39.9
O=C1c2ccccc2S(=O)(=O)N1CC(O)Cn1ccc2ccccc21 (stereo unspecified),17.1,+,-4.5,21.1
Cc1cc(O)c2c(c1)C(=O)C13C(C2=O)C(=O)C2C(O)C1C1C(O)C3C(=O)C3C(=O)c4c(O)cc(C)cc4C(=O)C321 (stereo unspecified),/,/,-1.1,109.7*
C[C@H](CO)N1C[C@H](C)[C@H](CN(C)Cc2ccc(C(=O)Nc3ccccc3N)cc2)Oc2ccc(NC(=O)Cc3ccccc3)cc2C1=O,/,/,/,103.6*
COc1cccc(C(=O)NC(c2ccccc2OC)c2c(O)ccc3ccccc23)c1 (stereo unspecified),-1.9,i,-2.0,2.0
C[C@@H]1CN([C@H](C)CO)C(=O)c2cc(NC(=O)CCN3CCOCC3)ccc2O[C@H]1CN(C)Cc1ccc(C(=O)O)cc1,/,/,/,11.7
C[C@@H]1CN([C@@H](C)CO)C(=O)c2cc(NC(=O)Nc3ccccc3)ccc2O[C@@H]1CN(C)Cc1ccc(C(=O)Nc2ccccc2N)cc1,/,/,/,110.9*
N#Cc1cc(C#N)c(SCCN2CCOCC2)nc1N,11.7,i,-1.3,-8.0
Cc1noc(C)c1S(=O)(=O)Nc1cccc2c1O[C@H](CN(C)Cc1ccc(C(=O)O)cc1)[C@@H](C)CN([C@H](C)CO)C2=O,5.8,i,/,-6.1
C[C@@H]1CN([C@@H](C)CO)C(=O)c2cccc(NC(=O)c3nc4ccccc4s3)c2O[C@@H]1CN(C)Cc1ccccc1,/,/,/,104.3*
O=C1C=C(NC2CCCC2)CC(c2ccccc2)C1 (stereo unspecified),/,/,/,110.6*
CC(C)(C)C1CCc2nc(N)c3c(=O)oc4ccccc4c3c2C1 (stereo unspecified),-2.2,i,/,/
C[C@H]1CN([C@@H](C)CO)C(=O)Cc2cc(NS(=O)(=O)c3ccc(Cl)cc3)ccc2O[C@H]1CN(C)Cc1ccc(Oc2ccccc2)cc1,-4.9,/,-4.8,77.7
C[C@@H]1CN([C@H](C)CO)C(=O)c2cccc(NS(=O)(=O)c3ccccc3)c2O[C@H]1CN(C)Cc1ccc(C(=O)Nc2ccccc2N)cc1,/,/,/,58.2
C[C@@H]1CN([C@@H](C)CO)C(=O)c2cccc(NC(=O)C3CCCCC3)c2O[C@H]1CN(C)Cc1ccc(Oc2ccccc2)cc1,/,/,/,119.6*
C[C@@H]1CN([C@@H](C)CO)C(=O)c2cccc(NC(=O)Nc3ccc(C(F)(F)F)cc3)c2O[C@@H]1CN(C)C(=O)Nc1ccccc1,/,/,/,111.7*
CCCc1ccc(-c2cc(C(=O)NCc3cnn(C)c3)c3ccccc3n2)cc1,105.6*,i,-1.0,32.0
C[C@H](CO)N1C[C@H](C)[C@H](CN(C)Cc2cncnc2)Oc2cc(-c3ccncc3)ccc2S1(=O)=O,-8.5,+,/,/
Cc1cccc(C#Cc2ccccc2)n1,84.6*,i,/,/
C[C@H]1CN([C@@H](C)CO)C(=O)Cc2cc(NC(=O)Nc3ccc(F)cc3)ccc2O[C@H]1CN(C)Cc1ccncc1,/,/,3.2,2.8
CCc1ccc(OCC(=O)Nc2cccnc2)c(Br)c1,95.5*,i,-10.4,25.1
C[C@@H]1CN([C@H](C)CO)C(=O)Cc2cc(NC(=O)Cc3ccccc3)ccc2O[C@H]1CN(C)Cc1ccc(C(=O)Nc2ccccc2N)cc1,/,/,/,28.5
